Screening data: PubChem, several laboratories
HGIII-sPLA2 inh – human group III sPLA2 inhibitors, primary screen, biochemical, QFRET, BODIPY PC-A2 liposome substrate. QFRET BODIPY PC-A2 liposome hydrolysis, fluorescence. AID 743126, 2013. inhibition, % at 12.2 µM. 370,000 compounds, 0.56% hits;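 active = inhibition above mean plus 3 SD of compounds lying within the high and low control bounds, cut at about 19% in these data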;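 note: 0% = median of test compound wells and 100% = no enzyme DMSO wells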
Target sequence (Q9NZ20 whole entry, looked up): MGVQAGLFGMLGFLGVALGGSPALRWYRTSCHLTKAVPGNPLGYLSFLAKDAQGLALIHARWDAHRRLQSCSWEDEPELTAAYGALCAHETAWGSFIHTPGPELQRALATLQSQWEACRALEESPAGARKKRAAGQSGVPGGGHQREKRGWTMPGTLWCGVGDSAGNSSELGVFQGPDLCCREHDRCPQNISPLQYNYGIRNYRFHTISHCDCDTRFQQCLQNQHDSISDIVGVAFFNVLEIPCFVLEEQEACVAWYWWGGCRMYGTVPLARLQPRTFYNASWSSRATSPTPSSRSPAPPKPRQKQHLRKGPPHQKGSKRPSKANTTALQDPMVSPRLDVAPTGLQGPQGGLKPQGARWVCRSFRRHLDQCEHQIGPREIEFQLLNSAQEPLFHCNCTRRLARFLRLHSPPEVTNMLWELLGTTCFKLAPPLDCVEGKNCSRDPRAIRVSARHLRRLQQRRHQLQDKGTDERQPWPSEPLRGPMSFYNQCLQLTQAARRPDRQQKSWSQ
GRIN3A LBD mod – binders of NR3A ligand-binding domain, primary screen, biophysical, differential scanning fluorimetry, uHTS; Tm shift relative to glycine control, % at 25 µM; Glutamate receptor ionotropic, NMDA 3A (GRIN3A) ligand-binding domain; NR3A LBD differential scanning fluorimetry, Tm shift; 0% = protein alone, 100% = glycine-bound protein; 340,000 compounds, 2.5% hits; AID 1259313, 2017;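 active = melting temperature shift of at least 10% of the positive control shift, at one fixed dose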
FAS TE block – FAS thioesterase domain inhibitors, primary screen, biochemical, fluorescence intensity, uHTS; 360,000 compounds, 0.67% hits; inhibition, % at 15 µM; AID 602261, 2012; Fatty acid synthase (Homo sapiens), P49327; recombinant FAS-TE, OMFH fluorogenic substrate, fluorescence endpoint;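 active = compounds whose normalised, plate-corrected inhibition of enzyme fluorescence in the single-dose primary screen is 50% or more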;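 note: 0% = DMSO with enzyme and 100% = substrate without enzyme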
ADAM10 inh – human ADAM10 inhibitors, primary screen, biochemical, QFRET, HTS | Disintegrin and metalloproteinase domain-containing protein 10 (Homo sapiens), O14672 | recombinant ADAM10, EDANS/DABCYL FRET peptide cleavage, 3 h | inhibition, % at 7 µM | 370,000 compounds, 0.62% hits;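 active = inhibition above a per-campaign cutoff equal to the mean of compounds falling between control-based bounds plus 3 SD, cut at about 20% in these data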;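 note: 0% = DMSO wells while the 100% control is not disclosed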
ADAM17 inh – ADAM17 inhibitors, primary screen, biochemical, QFRET; Disintegrin and metalloproteinase domain-containing protein 17 (Homo sapiens), P78536; recombinant ADAM17, EDANS/DABCYL FRET peptide cleavage; inhibition, % at 6.95 µM; 370,000 compounds, 0.83% hits; AID 720648, 2013;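 active = inhibition above the mean of compounds lying between control limits plus 3 SD, set per campaign, cut at about 8.5% in these data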;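 note: 0% = DMSO-only wells as the low control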
* hit, by the source's call. Most compounds without a hit are left out; they make up all but 4.3% or so of the library.

Results for Fc1cccc(NC(=S)NCCc2ccccc2)c1 ?
HGIII-sPLA2 inh: 8; GRIN3A LBD mod: 28*; FAS TE block: 2; ADAM10 inh: 5; ADAM17 inh: -1

Results for COC(=O)[C@]12C[C@H](CC(=O)NCC3CCCCC3)C(=O)N(Cc3ccco3)C1=C[C@H](C1CCCC1)O[C@@H]2C ?
HGIII-sPLA2 inh: -7; ADAM10 inh: 5; ADAM17 inh: 1

What do the screens show for `Cc1ccc2nc(-c3ccc(SCC(=O)Nc4ccc5c(c4)OCCO5)nc3)[nH]c2c1`?
HGIII-sPLA2 inh: -23; GRIN3A LBD mod: 26*; FAS TE block: -3; ADAM10 inh: -138; ADAM17 inh: -57

Results for CCC[C@H]1[C@@H](O)CC[C@@]23CCCN2C(=O)CCC[C@@H]13 ?
HGIII-sPLA2 inh: 7; ADAM10 inh: -3; ADAM17 inh: -6

Results for CCOC(=O)Cn1c(S(=O)(=O)Cc2ccc(F)cc2)nc(-c2ccccc2)c1-c1ccccc1 ?
HGIII-sPLA2 inh: -1; GRIN3A LBD mod: 0; FAS TE block: 28; ADAM10 inh: 3; ADAM17 inh: 2

How did CC(C)(C)c1ccc(/C=C2\Oc3cc(O)ccc3C2=O)cc1 do in these assays?
HGIII-sPLA2 inh: -29; GRIN3A LBD mod: 17*; FAS TE block: 19; ADAM10 inh: -22; ADAM17 inh: -12

How did COc1cc2ccccc2nn1 do in these assays?
HGIII-sPLA2 inh: -2; GRIN3A LBD mod: 1; FAS TE block: -4; ADAM10 inh: -127; ADAM17 inh: -54

What do the screens show for `Nn1c(SCc2ccc([N+](=O)[O-])cc2)nnc1-c1cc(-c2ccccc2)n[nH]1`?
HGIII-sPLA2 inh: 11; ADAM10 inh: -9; ADAM17 inh: -4

What do the screens show for `COc1ccccc1OCC(=O)N1CCN(C(=O)c2ccco2)CC1`?
HGIII-sPLA2 inh: 7; GRIN3A LBD mod: 10*; FAS TE block: -6; ADAM10 inh: -11; ADAM17 inh: -4

What do the screens show for `COc1ccc(OC)c(NC(=O)Nc2ccc(Cl)cc2)c1`?
GRIN3A LBD mod: 28*; FAS TE block: 20

What do the screens show for `CN1CCN(c2ccc(NC(=O)c3ccc(Br)o3)cc2)CC1`?
HGIII-sPLA2 inh: 1; GRIN3A LBD mod: -1; FAS TE block: -7; ADAM10 inh: 9; ADAM17 inh: -1

How did CCOc1ccc(/C=C(\C(=O)O)c2ccc(S(=O)(=O)N3CCCCC3)s2)cc1OC do in these assays?
HGIII-sPLA2 inh: -7; GRIN3A LBD mod: 18*; FAS TE block: -4; ADAM10 inh: -47; ADAM17 inh: -11

Results for O=C(CCCC(=O)OCC(=O)c1cccs1)Nc1ccc(F)cc1 ?
HGIII-sPLA2 inh: -3; GRIN3A LBD mod: 0; FAS TE block: -8; ADAM10 inh: 8; ADAM17 inh: -2

Results for N#C/C(=C\c1ccc(N2CCCC2)c([N+](=O)[O-])c1)c1nc2ccccc2[nH]1 ?
HGIII-sPLA2 inh: -5; GRIN3A LBD mod: 3; FAS TE block: 14; ADAM10 inh: -20; ADAM17 inh: -6

What do the screens show for `O=C(Nc1cccc(C(F)(F)F)c1)c1ccccc1NC(=O)C1CCCCC1`?
HGIII-sPLA2 inh: 5; GRIN3A LBD mod: 10*; FAS TE block: 4; ADAM10 inh: 3; ADAM17 inh: -3

How did COc1cc2nc(SCc3ccc(Cl)cc3Cl)n(Cc3cccs3)c(=N)c2cc1OC do in these assays?
HGIII-sPLA2 inh: -2; GRIN3A LBD mod: 22*; FAS TE block: 30; ADAM10 inh: 5; ADAM17 inh: 0

Results for O=C(N/N=C/c1cn(-c2ccccc2)nc1-c1cccs1)c1ccc(Cl)cc1 ?
HGIII-sPLA2 inh: -7; GRIN3A LBD mod: 27*; FAS TE block: 29; ADAM10 inh: -6; ADAM17 inh: 0

What do the screens show for `C[C@H]1CN=C2N(CCNC(=O)CCC3CCCCC3)[C@H](Cc3ccc(O)cc3)CN21`?
HGIII-sPLA2 inh: 5; GRIN3A LBD mod: 0; FAS TE block: -10; ADAM10 inh: -14; ADAM17 inh: -5

Results for O=C1/C(=C\c2ccc(O)cc2)SC(=S)N1/N=C/c1ccc(O)cc1 ?
HGIII-sPLA2 inh: -26; GRIN3A LBD mod: 19*; FAS TE block: -24; ADAM10 inh: -5; ADAM17 inh: -5
